40 sequences from the supplement of paper PMC6555819 can be followed below.

The test system of the experiment is VDR:RXRa (NR concentration 270 nM, RXRa partner concentration 90 nM). Briefly: PBM binding z-score (relative to random genomic background probes); higher = stronger binding; sequences stand for … in GC…GCGATTGACAGCGTAGAATGAAGG
On the procedure:
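Protein-binding microarray (Agilent 4x180K custom design, double-stranded 60-nt probes: 5' GC cap, 34-nt variable region, 24-nt constant primer region; full probe sequence given). Purified or IVT nuclear receptor:RXRα heterodimers (3:1 NR:RXRα, mostly 270:90 nM) or homodimers were incubated for 1 h in PBS with 2% milk and no ligand, then detected with Alexa488 antibodies. Fluorescence from o1-orientation probes (~5 replicates averaged) was converted to z-scores against 500 random hg19 background probes. Variable regions are seed direct-repeat (DR0–DR5) sites, all their single-nucleotide variants and half-site ablations.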
As to TTACCAAGGTGAGCTGAGGTCGTTTATCCAACTC, the PBM binding z-score turned out to be 4.32.

GATACAGTGTCAAGGCCAGAGTACGCGTATTGAT showed a PBM binding z-score of 0.126.

GGATCGAGGGCAAAGTTGATAGCATCTGTCGACG: the PBM binding z-score was found to be 1.44.

The sequence CCGAGTAGCTTATGGGGCATTCAGGCAACGGTGA showed a PBM binding z-score of -0.651.

Sequence TCATATAAGTAAATGCTAGGTGAAAGTCCGATCT registered a PBM binding z-score of 0.889.

AGAATGAGGTTACCAAAGATGAGGGAAACGCTTG returned a PBM binding z-score of 1.03.

CAAACTAGGTCACCGGAAGGTCCAAGTCCGCATG came in with a PBM binding z-score of 3.1.

The sequence ACTAGCAGGCCAATGGTCACTCAAGATTAGTCCG returned a PBM binding z-score of -0.614.

TCTCGGAGGACACGAAAGGTCAGAGGTCGACATC yielded a PBM binding z-score of 4.52.

Sequence ACTAGCAGGCCAAGGGTCGCTCAAGATTAGTCCG had a PBM binding z-score of 0.00609.

CAAACTAGGTCACAGAGGTCAAAGACCGTGCGTA showed a PBM binding z-score of 7.76.

The sequence CCGAGCAGGTTATGGGGCATTCAGGCAACGGTGA gave a PBM binding z-score of -0.144.

CGTCCAAGGTCAAGGTCAGTGGAAGAGACTCGAA displayed a PBM binding z-score of 4.89.

With CCTTACTGGTCACTCCAGGTTATAGCATCGGAGT, the PBM binding z-score came to 0.952.

In turn, TGAATGAGGTTATAAGATCAGGGGACGTTGCAAA registered a PBM binding z-score of 1.16.

Consider GCTATCAGTTGAAAGGGCAACCGAATGATTCTCG, for which the PBM binding z-score turned out to be 0.34.

The sequence TAGCCTAGGTAAGATCGGGCCAGTATACGCTATA showed a PBM binding z-score of -0.645.

Consider ACTATTAGTTGAGACGAGGGAAACCGATAGGTTG, for which the PBM binding z-score is -0.364.

For the sequence ACAGACAGGTGAGTGAAGCTAACTCAGCTGGACG, the PBM binding z-score is -0.513.

As to CCGACTGGGGCAAGGTTACCATAACGCACAGCCA, the PBM binding z-score was 0.0411.

The sequence TAGCCTAGGGCATGGGCCAGTATACCACGCGAAC displayed a PBM binding z-score of -0.452.

The sequence GCAGACAGGTGAAACGCAGGTAACTCAGGGTGGC gave a PBM binding z-score of -0.544.

As to TCTTGTAGATCAACAAGAGGTTAAGAAAGATCGA, the PBM binding z-score was 1.08.

Take TCTCCTAGGTCAACGATGGTCAGCTAATCTGCTA: the PBM binding z-score is 2.39.

In turn, CGAACTTGGTCATCCAGGACAGTGAATACATTGA gave a PBM binding z-score of 1.59.

AGAATGAGGTTACCAAAGAACAGGGAAACGCTTG came in with a PBM binding z-score of 1.17.

TCTTGTAGATCAGCAGGTTAAGAAAGCTGGCCAA came in with a PBM binding z-score of 0.357.

With TTTAGCAGGCCAGAGGGTCACTCAAGAGGTACGG, the PBM binding z-score was 1.55.

Regarding TAGCCTAGGTGAGATCGGGCCAGTATACGCTATA, the PBM binding z-score was -0.592.

In turn, CGTCCAAGGTCAAACGTCAGTGAAGAGATGACGG showed a PBM binding z-score of 4.37.

As for GCATATAGGTAATACAACGTGAAAGTCCGATTGT, the PBM binding z-score was -0.316.

In the case of ATCTCTAGGTAAAGATCGTTCAGTGAATGCAAAT, the PBM binding z-score is 0.221.

In turn, ATCTCTCGGTAAAAGTTCAGTGAATCCCGAGGAT had a PBM binding z-score of 1.03.

Sequence AGTCAAAGTGCACTAGGTAACGTAAGATTCAGCT displayed a PBM binding z-score of 0.166.

TAGCCTAGGTCAGATCGGGCCAATATACGCTATA registered a PBM binding z-score of 1.01.

ACTAGTTGGTCGGCTGAGGTCACACACAATTCGG registered a PBM binding z-score of 3.94.

Sequence CCGACTGGGGCATAAGGTGACCATAAGCCAGCCC showed a PBM binding z-score of -0.42.

Sequence AGAATGAGGATATTAAGATCAGGGAATTGCGGTC registered a PBM binding z-score of -0.178.

In the case of ATATGTAGGTTAAGGGTCATTTAGGTTGGTTCGC, the PBM binding z-score was 5.38.

ATATGTAGGTTACATCCAGGTCATTCAGGCTATG: the PBM binding z-score was 4.11.
